Paper PMC4336329 (PLoS ONE, 2015)
About 14,000 (4.5%) of roughly 310,000 compounds showed an effect of 50% or more. Effects have a minus sign here. Only a selection was taken, and strong results are over-represented in it overall.

target: human ether-à-go-go-related gene (hERG) potassium channel (human, UniProt Q12809); test: primary screen, population patch clamp on CHO cells stably expressing hERG; higher = less effect of the substance
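Further: peak tail current of the secondary pulse compared with the same well before compound.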

human ether-à-go-go-related gene (hERG) potassium channel, sequence (Q12809 whole entry, looked up): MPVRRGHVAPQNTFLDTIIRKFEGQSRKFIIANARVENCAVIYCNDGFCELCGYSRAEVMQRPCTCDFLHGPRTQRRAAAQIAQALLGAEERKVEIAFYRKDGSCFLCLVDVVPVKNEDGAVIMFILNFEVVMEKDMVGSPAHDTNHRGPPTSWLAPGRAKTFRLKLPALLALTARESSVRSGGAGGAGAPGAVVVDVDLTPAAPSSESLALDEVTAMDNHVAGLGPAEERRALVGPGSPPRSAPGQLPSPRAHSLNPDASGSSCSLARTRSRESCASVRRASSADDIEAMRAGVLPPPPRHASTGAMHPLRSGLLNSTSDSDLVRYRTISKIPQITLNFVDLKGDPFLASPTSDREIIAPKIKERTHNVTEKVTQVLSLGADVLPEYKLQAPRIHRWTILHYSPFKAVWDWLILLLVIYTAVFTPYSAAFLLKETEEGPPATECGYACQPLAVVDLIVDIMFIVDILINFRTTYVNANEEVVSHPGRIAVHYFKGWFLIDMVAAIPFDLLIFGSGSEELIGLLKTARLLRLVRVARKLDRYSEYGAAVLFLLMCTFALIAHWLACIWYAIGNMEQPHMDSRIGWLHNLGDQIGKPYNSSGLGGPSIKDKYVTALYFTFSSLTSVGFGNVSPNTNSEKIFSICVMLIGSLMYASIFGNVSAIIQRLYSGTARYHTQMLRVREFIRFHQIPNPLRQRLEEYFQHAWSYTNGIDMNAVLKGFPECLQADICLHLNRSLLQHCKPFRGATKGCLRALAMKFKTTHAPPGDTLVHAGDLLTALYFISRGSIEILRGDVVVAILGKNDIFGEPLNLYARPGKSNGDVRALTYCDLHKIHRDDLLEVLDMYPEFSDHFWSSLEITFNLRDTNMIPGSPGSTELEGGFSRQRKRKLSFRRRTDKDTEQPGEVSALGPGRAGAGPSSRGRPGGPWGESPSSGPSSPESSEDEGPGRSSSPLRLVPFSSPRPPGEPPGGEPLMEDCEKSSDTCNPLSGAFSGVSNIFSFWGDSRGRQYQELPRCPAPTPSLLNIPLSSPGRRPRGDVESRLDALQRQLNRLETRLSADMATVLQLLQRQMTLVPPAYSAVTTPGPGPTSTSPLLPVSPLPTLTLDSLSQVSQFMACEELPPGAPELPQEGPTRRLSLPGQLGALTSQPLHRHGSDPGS

| SMILES | hERG current change (%, negative = inhibition) at 10uM |
| --- | --- |
| COc1ccccc1C(=O)Nc1ccnn1C1CCN(CCC(C)c2ccc(C)o2)CC1 (stereo not drawn) | -80.8% |
| C/C(=N\O)C(C)(C)Nc1ccccc1F | 4.26% |
| O=C(NCCc1ccccc1)c1ccc(CS(=O)Cc2cccc(Cl)c2)o1 (stereo not drawn) | -6.23% |
| CN1C(CC(O)c2ccccc2)CCCC1CC(O)c1ccccc1.Cl (stereo not drawn) | -67.8% |
| CN(C)CCCn1c(=O)n(C2CCCCC2)c(=O)c2c3c(sc21)CCCCC3 | -53.8% |
| O=C(Nc1ccc([N+](=O)[O-])cc1)C1COc2ccccc2O1 (stereo not drawn) | 0.793% |
| COc1ccc(N2CCN(C(=O)c3ccccc3F)CC2)c([N+](=O)[O-])c1 | -51.3% |
| CC(C)NC1=C(Cl)C(=O)c2ccccc2C1=O | 4.34% |
| C/C=C(/C)C(=O)O[C@H]1[C@@H](O)c2c(ccc3ccc(=O)oc23)OC1(C)C | 3.92% |
| CCOc1cc(C#N)ccc1OCC(=O)N1CCc2ccccc2C1 | -40.7% |
| COc1ccccc1/C=C/CN1CCN(c2ccccc2)CC1 | -15.6% |
| COCCNC(=S)N/N=C(\C)c1ccc(C)c([N+](=O)[O-])c1 | -26.6% |
| Cn1ccnc1C(O)c1cc(C(C)(C)C)c(O)c(C(C)(C)C)c1 (stereo not drawn) | -37.3% |
| COc1ccc(N(C(C)C(=O)N/N=C/c2cc(Br)c(C)o2)S(C)(=O)=O)cc1 (stereo not drawn) | -54% |
| COc1ccc(C(C(=O)NC2CCCCC2)N2CCC3(CC2)OCCO3)cc1 (stereo not drawn) | -8.32% |
| Cc1ccc(NC(=O)C(C)SCc2nc3sc(C)c(C)c3c(=O)[nH]2)nc1 (stereo not drawn) | -10.7% |
| COc1ccccc1C(=O)Nc1cc(C)on1 | 7.07% |
| COc1cccc(CNc2nc3ccccc3n2CCN2CCCCC2)c1 | -59.3% |
| CCOc1cc(/C=C/c2cccc[n+]2C)ccc1O.[I-] | 24.7% |
| Clc1cccc(CN2CCCCCC2)c1 | 12.3% |
| O=C(Nc1ccc(CN2CCCCC2)cc1)c1ccc2c(c1)OCO2 | -64.3% |

| SMILES | hERG current change (%, negative = inhibition) at 10uM |
| --- | --- |
| Cc1cc(C)cc(NC(=O)C(OC(=O)c2cc[n+]([O-])cc2)c2ccccc2)c1 (stereo not drawn) | -74% |
| CCOc1ccc2nc3c(cc2c1)CN(CCOC)C(=NC)S3.Cl | 11.2% |
| COc1ccc(NC(=O)Cn2c(C)cc(=O)c3ccccc32)cc1 | -7.76% |
| COc1ccc(-c2cn[nH]c2-c2ccc(OCc3ccc([N+](=O)[O-])cc3)cc2O)cc1 | -9.1% |
| Cc1ccc(S(=O)(=O)N2CCC(N3CCCCCC3)CC2)cc1 | -23.2% |
| CN(C)CCn1c(NCc2ccc3c(c2)OCO3)nc2ccccc21.Cl | -59.5% |
| CC(C)Nc1nc(SC(C)C(=O)Nc2ccccc2)nc(N(C)C)n1 (stereo not drawn) | -51.4% |
| Cc1ccc(S(=O)(=O)NCCC(=O)Nc2cc(S(=O)(=O)N(C)C)ccc2C)cc1C | -7.95% |
| Cc1ccc(CC(=O)Nc2ccc(S(=O)(=O)Nc3ncccn3)cc2)cc1 | 19.9% |
| C#CCOCCOCCOCCNc1nc(N2CCN(C(=O)[C@H](CCCCN)n3cc(C(N)[C@H](C)CC)nn3)CC2)nc(N2CCN(C(=O)[C@H](CCC(=O)O)n3cc(C(N)[C@H](C)CC)nn3)CC2)n1.Cl (stereo partly drawn) | 13.5% |
| CCCNC(=O)CCc1c(C)nc2c(c(C)nn2-c2ccccc2)c1C | 0.304% |
| CN(C)C=O.NS(=O)(=O)c1cccc(NC(=O)CSc2nc3nc(-c4cccs4)cc(C(F)(F)F)c3c(=O)[nH]2)c1 | 7.85% |
| CCN(CC)CCCN=Cc1c(O)n(Cc2ccc(F)cc2)c(=O)[nH]c1=O | -33.7% |
| CC(C)=CCN1CCC(n2nccc2NC(=O)c2ccccc2Cl)CC1 | -57.9% |
| O=C(c1ccc(Cl)s1)N1CCCC1 | -0.0803% |
| CCN(c1ccccc1)S(=O)(=O)c1ccc(Cl)c(NC(=O)COC(=O)c2ccc[nH]c2=O)c1 | 3.13% |
| CN(c1ccc(OC(=O)CC2OC(=O)c3ccccc32)cc1)S(=O)(=O)c1ccccc1 (stereo not drawn) | -8.52% |
| O=[N+]([O-])c1ccc(C(O)CN2CCOCC2)cc1 (stereo not drawn) | 18.5% |
| Cc1cc(=O)n(C)c(=O)n1CCCCCOc1cccc([N+](=O)[O-])c1 | -57.9% |
| COc1ccc(Cl)cc1NC(=O)CN(C)C(=O)c1ccc2n[nH]nc2c1 | -13.8% |
| C#Cc1ccc([C@H]2C=C(C(=O)N3CCN(Cc4ccccc4)CC3)O[C@@H](OCc3ccc(CO)cc3)C2)cc1 | -13.3% |

| SMILES | hERG current change (%, negative = inhibition) at 10uM |
| --- | --- |
| COc1cc(C#N)ccc1OCC(=O)Nc1cccc(S(=O)(=O)N2CCCC2)c1 | -44.4% |
| COc1ccc(-c2[nH]c3ccccc3c2SCCNC(=O)c2cc3ccccc3oc2=O)cc1 | -0.175% |
| COc1ccc(CCn2c(C)cc(C(=O)CSc3nnnn3C)c2C)cc1 | 0.08% |
| Cc1ccc(SCCSc2ncccn2)cc1 | -2.38% |
| COC(=O)C1=CN(CCCN2CCCC2=O)C=C(C(=O)OC)C1c1cccs1 | -25.1% |
| CC(c1ccccc1)n1c(-c2ccccc2F)n[nH]c1=S (stereo not drawn) | -11.9% |
| Cc1ccc(NC(=O)Nc2cc(Cl)ccc2C2COC(=O)C2=N)cc1 (stereo not drawn) | 27.9% |
| COc1ccc(C2=NS(=O)(=O)N(C)C(C(=O)NC3CCCC3)=C2)cc1 | 2.43% |
| O=C(COC(=O)c1ccc(S(=O)(=O)N2CCCC2)cc1)Nc1ccc(F)cc1F | 9.22% |
| O=C(NCCCN1CCOCC1)/C(=C/c1cccs1)NC(=O)c1ccccc1 | -21.8% |
| Brc1ccc(-c2cn3c(n2)CCc2ccc4cccnc4c2-3)cc1 | 12.5% |
| CC1CCN(S(=O)(=O)c2ccc3c4c2CC(=O)N4CC(C)S3)CC1 (stereo not drawn) | 7.22% |
| CC(=O)c1ccc(NC(=S)N(C)C2CCN(C)CC2)cc1 | -4.16% |
| O=c1c2ccccc2nc2c3ccccc3c(NCCO)nn12 | -7.34% |
| Cc1cc(N2CCN(c3nc4ccccc4s3)CC2)n2ncnc2n1 | -77.6% |
| Cc1cccn2c(=O)c3cc(C#N)c(=NC(=O)c4ccco4)n(Cc4ccco4)c3nc12 | -55.4% |
| Cc1ccccc1OCCC(=O)OCC(=O)NCCc1ccccc1 | -0.876% |
| O=C(NC1CCCCC1)C1CCN(c2nccs2)CC1 | 4.43% |
| O=C(NNc1ccnc2cc(Cl)ccc12)C1CCCCC1 | 16.1% |
| Cn1nc(C(=O)NC2CCCCC2)c2ccccc2c1=O | -15.3% |
| COc1ccc(/C=N/NC(=O)CN2CCN(Cc3ccccc3)CC2)cc1Br | -68% |
